Screening data: PubChem BioAssay, National Center for Advancing Translational Sciences (NCATS)
IMPase cell inh: membrane-permeable compound that blocks inositol monophosphatase; P97697; CHO-M1 cells, IP1 accumulation, HTRF TR-FRET ratio; inhibition (IP1 accumulation), % at 46.1 µM; 120,000 tested, under 10 active; active = well fitted curve in the direction sought with a large enough effect in the signal ratio, not every such curve was filed as active; inconclusive = small, poorly fitted or top-dose-only effect, or a change in a side signal; inactive = no such curve, though single readings can be large or run the other way; the % refers to the signal ratio;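 note: cells stimulated with carbachol in lithium chloride buffer; higher means more IMPase inhibition seen as more IP1 and lower FRET ratio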
Target sequence (P97697 whole entry, looked up): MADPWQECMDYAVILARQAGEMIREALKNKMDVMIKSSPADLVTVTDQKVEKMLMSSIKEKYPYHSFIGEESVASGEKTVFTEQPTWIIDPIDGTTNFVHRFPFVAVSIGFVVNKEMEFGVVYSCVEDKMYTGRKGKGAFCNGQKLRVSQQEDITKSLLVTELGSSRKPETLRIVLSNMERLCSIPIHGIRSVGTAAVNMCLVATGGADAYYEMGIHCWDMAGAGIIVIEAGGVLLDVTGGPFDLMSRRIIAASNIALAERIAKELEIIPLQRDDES
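Seeded CHO-M1 cells were dosed with compound at up to 46 uM, stimulated with carbachol for 30 min, then lysed in IP-One detection reagents. Higher IP1 lowers the TR-FRET signal.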
ALOX15B inhib: 15-hLO-2 (ALOX15B) enzyme inhibition; O15296; purified 15hLO-2, xylenol orange hydroperoxide absorbance; Potency, µM (highest dose often 57.1 µM), actives largely listed as inhibitors; 110,000 compounds, 0.56% hits; note: nearly all actives have a fitted effect of over 60% in size
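Read-out: hydroperoxide product oxidises ferrous iron, measured as xylenol orange complex via the 573-to-405 nm absorbance ratio after 30 min. Reaction: 50 nM enzyme, 15 min compound preincubation, 45 uM arachidonic acid, 90 min RT, Hepes pH 7.5 with Triton X-100.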
HPGD block: HPGD (human) dehydrogenase inhibition | P15428 | purified HPGD, NADH fluorescence kinetic, PGE2 substrate | Potency, µM, usual class: inhibitors | 150,000 compounds, 4.3% hits | AID 894; active = well fitted inhibition curve with a large enough effect, not every such curve was filed as active; inconclusive = small, poorly fitted or top-dose-only effect, or another doubt; inactive = no such curve, though single readings can be large or run the other way
Target sequence (P15428 whole entry, looked up): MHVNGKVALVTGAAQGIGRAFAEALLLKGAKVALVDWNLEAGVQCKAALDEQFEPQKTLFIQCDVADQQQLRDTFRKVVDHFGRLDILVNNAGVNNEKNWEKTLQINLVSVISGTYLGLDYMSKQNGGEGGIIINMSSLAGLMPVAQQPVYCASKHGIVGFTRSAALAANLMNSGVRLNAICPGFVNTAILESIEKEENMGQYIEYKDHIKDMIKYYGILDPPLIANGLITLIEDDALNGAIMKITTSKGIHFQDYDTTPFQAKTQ
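20 nM HPGD preincubated 15 min at room temperature with compound in 50 mM Tris-HCl pH 8, 0.01% Tween 20. Started with 1 mM NAD+ and 30 uM prostaglandin E2; NADH fluorescence (360/450 nm) read 5 times over 30-s intervals, last minus first.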
IMPase Li inh: membrane-permeable IMPase blocker, potentiated with lithium; CHO-M1 cells, IP1 TR-FRET (IP-One), carbachol + lithium; Potency, µM (highest dose often 59.4 µM), actives largely listed as inhibitors; 210,000 compounds, 0.35% hits;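 note: IP1 builds up when IMPase is blocked and the TR-FRET signal falls; nearly all actives have a fitted effect of over 50% in size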
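IP1 accumulation measured by competitive TR-FRET in lysed CHO-M1 cells after 30 min compound exposure at 37C, with a small lithium addition to potentiate weak responses. Hill-equation AC50 from ratio and donor-channel data.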
12-hLO inh: 12-hLO (ALOX12) enzyme inhibition | P18054 | purified 12-hLO, xylenol orange hydroperoxide absorbance | Potency, µM (titrated, usually from 57.1 µM), actives largely listed as inhibitors | 150,000 compounds, 0.12% hits; note: nearly all actives have a fitted effect of over 55% in size
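150 nM 12hLO, 25 mM Hepes pH 7.0 + 0.01% Triton X-100; cpd preinc 15 min RT; 40 uM arachidonic acid, 30 min RT; Fe-XO 30 min; A573/A405 ratio as read-out.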
PNC assembly inh: inhibitors of perinucleolar compartment assembly. 140,000 compounds, 3.1% hits. AID 2417. PC3M PTB-GFP, PNC prevalence imaging, 16 h; stronger effect = lower value. activity change (PNC), negative = inhibition, % at 10 µM;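 active = readout at or below -70, meaning at least 70% loss of cells showing the perinucleolar compartment, a nuclear body marking cancer cells; inconclusive = readout between -30 and a set limit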
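Read-out is percentage of cells bearing a perinucleolar compartment, from automated 20x imaging of fixed, Hoechst-stained PC3M PTB-GFP cells. Cells were seeded 4 h, then exposed 16 h to compound (23 nl of library stock) in duplicate plates.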
Numbers stand for hits; - = inactive; ? = inconclusive; . = no result shown; [ ] = dose if it differs, or a comment. Rows were chosen to be rich in hits. Some 5.4% of all compounds tested hit in one or more screens of this group. Unless noted, calls come from the whole dose curve; as a rule, active = well fitted curve in the direction sought with a large enough effect; inconclusive = small, poorly fitted or top-dose-only effect, or another doubt; inactive = no such curve, though single readings can be large; an effect the other way counts as inactive or inconclusive.

SMILES	IMPase cell inh	ALOX15B inhib	HPGD block	IMPase Li inh	12-hLO inh	PNC assembly inh
CCOC(=O)C1CCCN(C(=O)c2ccc([N+](=O)[O-])cc2)C1 (stereo not given)	.	.	-	-	-	-
Nc1ccc2nc(-c3ccc(Cl)cc3)[nH]c2c1	-	-	?	10µM	-	-
C=CCNC(=S)Nc1sc2c(c1C(=O)OCC)CCN(C(=O)OCC)C2	?	?	-	?	-	-
O=C(O)c1ccccc1NS(=O)(=O)c1ccc(F)c(Cl)c1	.	.	-	.	-	.
N[C@@H](Cn1cc(F)c(=O)[nH]c1=O)C(=O)O	-	-	-	-	-	.
CNC(=O)COC(=O)c1cc(SC)ccc1Cl	.	.	.	-	.	.
O=[N+]([O-])c1cnc(N2CCCCC2)c([N+](=O)[O-])c1	.	.	-	-	-	?
CCCC(=O)Nc1ccc(S(=O)(=O)N2CCCC2)cc1	-	-	-	-	-	-
O=c1c(O)c(-c2ccc(O)cc2O)oc2cc(O)cc(O)c12	-	-	-	-	-	-
CC(C)[C@@H](C)/C=C\[C@@H](C)[C@@H]1CC[C@H]2C3=CC=C4C[C@@H](O)CC[C@]4(C)[C@H]3CC[C@]21C	.	-[11.4 µM]	-	-	-[11.4 µM]	.
CC(=O)N1CCC(=NNC(=O)CSc2cc(C)c(Br)cc2C)CC1	-	.	25µM	-	-	?
COc1ccc2c(Cl)c(-c3nnc4n3CCCCC4)sc2c1	-	-	1µM	-	-	-
COc1ccc(-c2noc(CCC(=O)NCc3cccnc3)n2)cc1	-	-	.	.	-	-
C[C@]12C[C@@](C)(C=C1/C=C/c1ccc(C(F)(F)F)cc1)C(=O)C[C@H]2c1ccc(C(F)(F)F)cc1	.	.	-	-	-	.
COc1ccc([C@@H]2[C@@H](O)[C@H](O)[C@@H](C)N2C)cc1OC	.	.	-	-	.	.
CCC(Sc1nnnn1-c1ccccc1)C(=O)Nc1nc2ccccc2s1 (stereo not given)	-	.	-	-	-	-100.0
Cc1ccc(N/C=C/C(=O)c2ccc(C)cc2)cc1	-	-	-	-	2µM	-
CC(C)C[C@H](N)c1nnc(S(=O)(=O)Cc2ccc(F)cc2)o1	-	?	25µM	-	-	-
CCOC(=O)COc1cc2c(C(=O)OCC)c(C)oc2cc1Br	-	-	-	-	-	?
Cc1cccn2cc(CNC(=O)C3CCCCC3)nc12	-	.	?	-	-	-100
COc1cccc(/C=N/NC(=O)c2cc3c(OC)cccc3[nH]2)c1OC	-	.	-	-	-	?
Cc1cccc(NC(=S)N2CCCCCC2)c1	.	.	-	-	-	-106
CCc1nn(CCCC(=O)N2CCc3ccccc3C2)c(=O)c2cc3occc3n12	-	-	32µM	-	-	-
CC=O	.	-	-	-	-	.
Cc1ccc(O)c(-c2cc(-c3ccccc3C)[nH]n2)c1	-	-	22µM	-	-	-
SMILES	IMPase cell inh	ALOX15B inhib	HPGD block	IMPase Li inh	12-hLO inh	PNC assembly inh
O=C(NCc1ccccc1Cl)c1nnc(Cc2ccc(Cl)cc2)o1	-	.	.	.	.	.
CCOC(=O)c1c(NC(=O)CSc2n[nH]c(CNc3ccccc3)n2)sc(C)c1C	-	.	-	-	-	-
Cc1ccsc1-c1n[nH]c(=S)n1C1CCCCC1	.	.	-	-	-	-
COc1cc([N+](=O)[O-])ccc1-c1ccc(C(=O)Nc2ccc(NC(C)=O)cc2)o1	.	.	28µM	-	-	-
CCOC(=O)C1CCCN(C(=O)c2sc3nc(-c4ccc(F)cc4)cn3c2C)C1 (stereo not given)	-	-	-	-	-	-
COc1ccc(OCCCC(=O)NCC(C)C)cc1	-	-	25µM	-	-	?
O=S(=O)(NCc1cn2ccsc2n1)c1cccs1	-	-	-	-	-	-
CC(=O)[C@H]([C@@H](c1ccccc1)N1CCOCC1)N1CCOCC1	.	-[11.4 µM]	.	.	-[11.4 µM]	.
Brc1ccc(-c2nc(-c3ccncc3)no2)o1	-	-	-	-	-	-89
CCCOc1cccc(C(=O)Nc2ccc(-c3nc4ccccc4s3)c(Cl)c2)c1	-	.	.	.	.	.
O=C(COc1ccccc1)NC(=S)Nc1cccc([N+](=O)[O-])c1	-	.	28µM	-	-	-
Cc1cc(C)cc(NC(=O)c2cc(Cl)sc2Cl)c1	-	.	32µM	-	-	-
CC(NC(=O)C1CCCN(S(=O)(=O)c2cnc[nH]2)C1)c1ccccc1 (stereo not given)	-	-	-	-	?	-81
CCSc1nc2cc(C(=O)OC)ccc2c(=O)n1CC	-	.	-	-	-	-
O=C(CCNS(=O)(=O)c1cccc2nsnc12)NC1CCN(Cc2ccccc2)CC1	-	-	-	-	-	-112
O=[N+]([O-])c1ccc(Cl)c(/C=N/n2c(C3CCCCC3)n[nH]c2=S)c1	-	-	0.63µM	-	-	-
COCC(=O)NCc1ccc2c(c1)cc(C)n2C	.	.	25µM	-	-	-113
CC(=C/C=C/C(C)=C/C=C/C=C(C)/C=C/C=C(C)/C=C/C(=O)O)/C=C/C(=O)O	.	-	-	-	-	.
COCCNC(=O)[C@H](C)/C=C/C(NC(=O)OCc1ccccc1)c1ccc(C(=O)OC)cc1 (stereo not given in full)	.	-	-	-	-	.
CCc1cccc(CC)c1NC(=O)COC(=O)/C(C#N)=C/c1ccc(OC)cc1	.	.	-	-	-	-
COc1ccc(C(C)=O)cc1CSc1nnc(Nc2ccccc2)s1	.	.	25µM	-	-	-
COC(=O)c1sc(=S)n(-c2ccccc2OC)c1N	-	-	14µM	-	-	-
CCOC(=O)N1CCN(C(=O)CN(c2cccc(Cl)c2)S(=O)(=O)c2ccccc2)CC1	-	.	.	.	.	.
CC(C)=C1C(=O)NN(c2ccc(C)c(Cl)c2)C1=O	.	.	16µM	-	-	-
Cc1ccc(OCC(=O)N2CC3(C)CC2CC(C)(C)C3)cc1 (stereo not given)	-	.	-	-	-	-100
SMILES	IMPase cell inh	ALOX15B inhib	HPGD block	IMPase Li inh	12-hLO inh	PNC assembly inh
Cc1nc([N+](=O)[O-])c(N2CCN(C)CC2)n1Cc1ccccc1	-	-	-	-	-	-88
O=C(c1cc(-c2ccc3c(c2)OCO3)on1)N1CCOCC1	-	-	32µM	-	-	-
Cc1ccc(C)c(Cn2nnc3c(=O)[nH]c(C4CCCN(C(=O)C5CCC5)C4)nc32)c1 (stereo not given)	-	-	4.5µM	-	-	-
O=C(O)CC1(CC(=O)Nc2ccc3ccccc3c2)CCCCC1	-	-	4µM	?	-	-
CCCN1CCC(=NNC(=O)CSc2cc(C)c(Br)cc2C)CC1	-	.	14µM	-	-	-
O=c1cc(CCl)nc2sc3ccccc3n12	.	.	.	-	.	.
Cc1nn(Cc2ccccc2)c2c1C(c1ccncc1)C(C#N)=C(N)O2 (stereo not given)	-	-	-	-	-	?
CC1CCCCN1CCCNC(=O)c1ccc(Cc2nc3ccccc3[nH]2)cc1 (stereo not given)	.	.	-	.	-	.
O=C(Nc1ccccc1C(=O)N/N=C/c1ccc(F)cc1)c1ccccc1Br	-	-	-	-	-	-114.2
N#CC(=C(\N)Sc1ccccc1N)/C(C#N)=C(/N)Sc1ccccc1N	.	.	8.9µM	-	.	.
CCOC(=O)c1c(NC(=O)OC)sc(C(=O)N(CC)CC)c1C	-	-	28µM	-	-	-
Cc1ccccc1Br	.	-	-	-	-	.
